The text below walks through data of PubChem BioAssay (NCI).

Compounds without any hit were thinned out: in the full panel of roughly 83,000, 20% have a hit.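 Negative percent growth values reflect cell death: -40 means 40% of the cells present at the start died, and -100 means all died.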 Values without a mark were called inactive. Activity calls are given as the source filed them. Rule for the calls: active = growth percent below 10; inactive = the rest.

Some test systems named below: DU-145 prostate; K-562 leukemia; MALME-3M melanoma; MDA-MB-231 breast; RXF 393 renal; SF-268 CNS; SF-295 CNS; SF-539 CNS; UACC-257 melanoma; M14 melanoma.
Common to all, as to test: NCI-60 one-dose screen, 48 h (100 = growth as untreated, 0 = no growth, -100 = all killed)
Holding throughout (settings): 10 µM unless noted

In the case of `CCn1c(O)c(/C=N/NC(=O)C(C)c2ccc(CC(C)C)cc2)sc1=S` (stereo not given), the growth in the experiment on DU-145 prostate was 22.1%; with K-562 leukemia, 9.15% (active); in the experiment on MALME-3M melanoma it was 64.3%; with MDA-MB-231 breast it was 35.4%; in the experiment on RXF 393 renal it was 9.92% (active); with SF-268 CNS, 32.9%. Moreover, the growth was 15.8% in the experiment with SF-295 CNS, -13.5% (active) in the experiment with SF-539 CNS, 51.9% in the experiment with UACC-257 melanoma and 6.26% (active) in the experiment with M14 melanoma.
Turning to `CC1(C)CC[C@]2(C(=O)Nc3ccccn3)CC[C@]3(C)C(=CC[C@@H]4[C@@]5(C)C/C(=C/c6cccnc6)C(=O)C(C)(C)[C@@H]5CC[C@]43C)[C@H]2C1`, the growth is 53.2% with DU-145 prostate; 18.7% in the experiment on K-562 leukemia; 48.3% with MALME-3M melanoma; 73.2% with MDA-MB-231 breast; 33.3% in the experiment with RXF 393 renal; 53.5% in the experiment with SF-268 CNS. Further, the growth in the experiment on SF-295 CNS was 38.1%; in the experiment with SF-539 CNS, 51.6%; with UACC-257 melanoma it was 26.2%; in the experiment with M14 melanoma, 35.6%.
On to `CCN(CC)S(=O)(=O)c1ccc(OC)c(NC(=O)c2[nH]c(C)c3c2CCCCC3=O)c1`, for which the growth with DU-145 prostate was 72.8%; in the experiment with K-562 leukemia, 30%; in the experiment with MALME-3M melanoma, 60.6%; with MDA-MB-231 breast, 43%; with RXF 393 renal, 38.9%; in the experiment with SF-268 CNS, 68.4%. In addition, the growth is 34.1% with SF-295 CNS, 36.1% in the experiment on SF-539 CNS, 39.6% in the experiment with UACC-257 melanoma and 42.3% in the experiment on M14 melanoma.
As to `Cc1nn(-c2ccc(F)cc2)c2ncnc(Oc3ccc(NC(=O)Nc4ccc(Cl)c(C(F)(F)F)c4)cc3)c12`, the growth with DU-145 prostate was 106%; in the experiment with K-562 leukemia, 105%; in the experiment on MALME-3M melanoma, 100%; in the experiment with MDA-MB-231 breast, 103%; with RXF 393 renal, 107%; in the experiment with SF-268 CNS it was 93.4%. Also, the growth in the experiment on SF-295 CNS is 102%; in the experiment with SF-539 CNS, 96.8%; with UACC-257 melanoma, 99.9%; with M14 melanoma it was 106%.
Regarding `O=[N+]([O-])c1cnc(N2CCN(CC3CC3)CC2)nc1N1CCN(CC2CC2)CC1`, the growth in the experiment on DU-145 prostate is 101%; with K-562 leukemia it was 102%; with MALME-3M melanoma it was 97.7%; in the experiment with MDA-MB-231 breast it was 99.9%; in the experiment with RXF 393 renal, 73.1%; with SF-268 CNS, 87.7%. The growth is 99.5% in the experiment on SF-295 CNS, 90.8% with SF-539 CNS, 108% in the experiment with UACC-257 melanoma and 98.2% in the experiment with M14 melanoma.
For `C#CCOc1ccc2ncnc(N3CCN(C(=O)CCl)CC3)c2c1`, the growth with DU-145 prostate was 102% [8.25 µM]; in the experiment with K-562 leukemia it was 18.9% [8.25 µM]; in the experiment with MALME-3M melanoma, 92.4% [8.25 µM]; in the experiment with MDA-MB-231 breast it was 95.7% [8.25 µM]; in the experiment with RXF 393 renal, 87.2% [8.25 µM]; in the experiment with SF-268 CNS, 68.7% [8.25 µM]. Further, the growth in the experiment with SF-295 CNS was 109% [8.25 µM]; in the experiment on SF-539 CNS, 91.4% [8.25 µM]; with UACC-257 melanoma, 90.8% [8.25 µM]; in the experiment on M14 melanoma, 61.7% [8.25 µM].
`O=C1c2cc3c(cc2-c2c1c1ccc(F)cc1c(=O)n2C[C@H](O)[C@@H](O)[C@H](O)CO)OCO3`: the growth with DU-145 prostate was 2.47% (active); with K-562 leukemia, 9.69% (active); in the experiment with MALME-3M melanoma, -54.6% (active); in the experiment on MDA-MB-231 breast it was 11.1%; in the experiment on RXF 393 renal it was -47.1% (active); with SF-268 CNS, 11.2%. For the same compound, the growth in the experiment on SF-295 CNS is -0.994% (active); in the experiment on SF-539 CNS, -44.6% (active); in the experiment with UACC-257 melanoma it was -44.3% (active); with M14 melanoma, -14% (active).
On to `COc1ccc(-c2cc(C(=O)N=Nc3c(O)[nH]c4ccc(Br)cc34)no2)cc1`, for which the growth was 105% in the experiment on DU-145 prostate; 96.5% in the experiment on K-562 leukemia; 92.4% in the experiment with MALME-3M melanoma; 92.8% in the experiment on MDA-MB-231 breast; 107% in the experiment with RXF 393 renal; 99.4% in the experiment on SF-268 CNS. The growth was 103% in the experiment on SF-295 CNS, 95.9% with SF-539 CNS, 112% in the experiment on UACC-257 melanoma and 98.9% in the experiment with M14 melanoma.
On to `COc1ccc(-c2nc3ccc(-c4nc5ccc(N6CCN(c7ccc(F)cc7)CC6)cc5[nH]4)cc3[nH]2)cc1OC`, for which the growth is 80.3% with DU-145 prostate; 17.7% with K-562 leukemia; 43.9% with MALME-3M melanoma; 107% in the experiment on MDA-MB-231 breast; 68.6% in the experiment on RXF 393 renal; 82.6% with SF-268 CNS. Moreover, the growth with SF-295 CNS is 76%; with SF-539 CNS, 68.2%; with UACC-257 melanoma, 104%; in the experiment with M14 melanoma, 61.8%.
`CCCOc1cc2ccccc2cc1C(=O)Nc1nc(NC)c2c(ccc3nccc32)[nH]1`: the growth in the experiment on DU-145 prostate is -82.8% (active); with K-562 leukemia, -54.3% (active); with MALME-3M melanoma, -80.7% (active); in the experiment on MDA-MB-231 breast it was -71.3% (active); with RXF 393 renal, -71.7% (active); in the experiment with SF-268 CNS, -78% (active). Also, the growth in the experiment on SF-295 CNS was -66.6% (active); with SF-539 CNS, -76.9% (active); with UACC-257 melanoma it was -75.4% (active); in the experiment on M14 melanoma, -75.7% (active).
As for `CCN1CCC2(CC1)NC(=O)c1c(c3ccc(Cl)c(Cl)c3n1C)C2C#N` (stereo not given), the growth in the experiment on DU-145 prostate was 72.7%; in the experiment with K-562 leukemia, 23.3%; in the experiment on MALME-3M melanoma it was -6.1% (active); in the experiment on MDA-MB-231 breast, 60.5%; with RXF 393 renal it was 76.6%; in the experiment on SF-268 CNS it was 51.4%. For the same compound, the growth with SF-295 CNS is 70.8%; with SF-539 CNS, 52%; in the experiment on UACC-257 melanoma it was -5.12% (active); in the experiment on M14 melanoma, -38.5% (active).
With `C#CC(F)(F)[C@]1(O)CC[C@H]2[C@@H]3CCC4=CC(=O)CCC4=C3[C@@H](c3ccc(C4CC4)cc3)C[C@@]21C`, the growth is 30.3% in the experiment on DU-145 prostate; 14.3% with K-562 leukemia; -71.7% (active) in the experiment with MALME-3M melanoma; -10.3% (active) in the experiment with MDA-MB-231 breast; 31.1% in the experiment with RXF 393 renal; -60.5% (active) with SF-268 CNS. The growth in the experiment with SF-295 CNS is -59.6% (active); in the experiment on SF-539 CNS, -84.3% (active); with UACC-257 melanoma it was 77.8%; with M14 melanoma, 62.2%.
Regarding `N#C/C(=C\c1ccc(-c2cc(C(F)(F)F)ccc2Cl)o1)c1nc(-c2ccco2)cs1`, the growth with DU-145 prostate is 108%; with K-562 leukemia it was 89.3%; in the experiment on MALME-3M melanoma, 106%; with MDA-MB-231 breast, 93.1%; in the experiment on RXF 393 renal, 112%; in the experiment on SF-268 CNS it was 99.7%. The growth in the experiment with SF-295 CNS was 101%; in the experiment with SF-539 CNS, 99.3%; with UACC-257 melanoma, 112%; in the experiment with M14 melanoma, 99.4%.
